Assay [1] has as its target Ephrin type-A receptor 5 (Homo sapiens) (UniProt P54756). To be noted: at 10 µM.
Assay [2] shares this target. To be noted: at 1 µM.
The target of assay [3] is T1, Ephrin type-B receptor 2 (Homo sapiens) (UniProt P29323).
T1 sequence (whole entry): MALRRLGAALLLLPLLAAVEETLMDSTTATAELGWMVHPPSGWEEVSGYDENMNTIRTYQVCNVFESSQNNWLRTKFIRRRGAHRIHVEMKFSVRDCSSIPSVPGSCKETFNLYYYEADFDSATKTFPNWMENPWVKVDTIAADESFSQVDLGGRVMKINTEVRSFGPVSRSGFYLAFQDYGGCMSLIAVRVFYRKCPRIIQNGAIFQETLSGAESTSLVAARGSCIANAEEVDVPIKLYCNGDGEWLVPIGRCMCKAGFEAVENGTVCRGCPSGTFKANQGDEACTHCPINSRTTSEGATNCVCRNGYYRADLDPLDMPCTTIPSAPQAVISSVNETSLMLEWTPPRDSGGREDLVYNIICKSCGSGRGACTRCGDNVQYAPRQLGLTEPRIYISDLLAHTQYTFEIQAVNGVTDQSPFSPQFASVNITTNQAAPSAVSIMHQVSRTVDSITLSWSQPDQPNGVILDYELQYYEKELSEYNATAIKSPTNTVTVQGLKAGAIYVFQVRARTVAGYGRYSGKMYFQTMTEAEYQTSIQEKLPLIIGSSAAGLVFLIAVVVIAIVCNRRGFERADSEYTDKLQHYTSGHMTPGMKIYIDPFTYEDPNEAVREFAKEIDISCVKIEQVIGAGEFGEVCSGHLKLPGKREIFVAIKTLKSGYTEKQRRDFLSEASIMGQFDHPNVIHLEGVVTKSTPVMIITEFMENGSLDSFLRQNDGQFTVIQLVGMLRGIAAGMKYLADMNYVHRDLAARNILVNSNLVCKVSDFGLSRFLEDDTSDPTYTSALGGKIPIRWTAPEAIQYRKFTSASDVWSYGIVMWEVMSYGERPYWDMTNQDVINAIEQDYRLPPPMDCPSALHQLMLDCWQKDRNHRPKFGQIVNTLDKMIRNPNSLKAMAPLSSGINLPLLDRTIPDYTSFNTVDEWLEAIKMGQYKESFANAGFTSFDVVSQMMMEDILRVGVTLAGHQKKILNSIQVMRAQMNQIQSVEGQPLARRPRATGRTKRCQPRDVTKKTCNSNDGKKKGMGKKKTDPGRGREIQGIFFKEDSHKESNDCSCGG
To be noted: at 1 µM.

The target of assay [4] is T1, Ephrin type-B receptor 2 (Homo sapiens). To be noted: at 10 µM.
For assay [5], the target named is T2, Ephrin type-B receptor 3 (Homo sapiens) (UniProt P54753).
T2 sequence (whole entry): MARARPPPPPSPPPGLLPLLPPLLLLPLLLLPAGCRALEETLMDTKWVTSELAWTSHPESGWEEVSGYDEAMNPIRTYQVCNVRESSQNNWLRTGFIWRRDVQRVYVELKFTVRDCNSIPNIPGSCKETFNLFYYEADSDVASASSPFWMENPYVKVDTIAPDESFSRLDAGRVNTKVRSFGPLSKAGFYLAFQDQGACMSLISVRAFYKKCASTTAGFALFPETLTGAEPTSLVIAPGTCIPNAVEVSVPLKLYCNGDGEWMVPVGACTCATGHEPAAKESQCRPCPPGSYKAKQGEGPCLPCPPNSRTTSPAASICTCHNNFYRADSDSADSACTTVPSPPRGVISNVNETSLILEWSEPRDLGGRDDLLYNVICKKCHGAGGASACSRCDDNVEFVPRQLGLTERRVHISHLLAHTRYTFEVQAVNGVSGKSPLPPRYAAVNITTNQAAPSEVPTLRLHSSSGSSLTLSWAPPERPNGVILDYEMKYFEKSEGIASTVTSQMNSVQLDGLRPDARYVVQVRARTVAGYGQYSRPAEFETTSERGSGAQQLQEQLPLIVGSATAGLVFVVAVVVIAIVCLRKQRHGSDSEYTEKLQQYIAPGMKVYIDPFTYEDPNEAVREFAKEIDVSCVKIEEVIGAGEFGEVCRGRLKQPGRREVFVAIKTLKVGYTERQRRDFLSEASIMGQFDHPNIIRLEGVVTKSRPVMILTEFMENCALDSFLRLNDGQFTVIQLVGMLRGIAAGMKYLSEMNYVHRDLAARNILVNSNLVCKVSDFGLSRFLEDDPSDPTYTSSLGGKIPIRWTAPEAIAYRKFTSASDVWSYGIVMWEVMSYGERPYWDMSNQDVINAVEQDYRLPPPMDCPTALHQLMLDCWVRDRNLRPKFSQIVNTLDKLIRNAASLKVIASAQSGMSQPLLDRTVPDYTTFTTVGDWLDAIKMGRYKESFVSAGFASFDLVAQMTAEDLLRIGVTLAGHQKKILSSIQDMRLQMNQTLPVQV
To be noted: at 1 µM.

Assay [6] deals with T2, Ephrin type-B receptor 3 (Homo sapiens). To be noted: at 10 µM.
For assay [7], the target named is T3, Ephrin type-B receptor 4 (Homo sapiens) (UniProt P54760).
T3 sequence (whole entry): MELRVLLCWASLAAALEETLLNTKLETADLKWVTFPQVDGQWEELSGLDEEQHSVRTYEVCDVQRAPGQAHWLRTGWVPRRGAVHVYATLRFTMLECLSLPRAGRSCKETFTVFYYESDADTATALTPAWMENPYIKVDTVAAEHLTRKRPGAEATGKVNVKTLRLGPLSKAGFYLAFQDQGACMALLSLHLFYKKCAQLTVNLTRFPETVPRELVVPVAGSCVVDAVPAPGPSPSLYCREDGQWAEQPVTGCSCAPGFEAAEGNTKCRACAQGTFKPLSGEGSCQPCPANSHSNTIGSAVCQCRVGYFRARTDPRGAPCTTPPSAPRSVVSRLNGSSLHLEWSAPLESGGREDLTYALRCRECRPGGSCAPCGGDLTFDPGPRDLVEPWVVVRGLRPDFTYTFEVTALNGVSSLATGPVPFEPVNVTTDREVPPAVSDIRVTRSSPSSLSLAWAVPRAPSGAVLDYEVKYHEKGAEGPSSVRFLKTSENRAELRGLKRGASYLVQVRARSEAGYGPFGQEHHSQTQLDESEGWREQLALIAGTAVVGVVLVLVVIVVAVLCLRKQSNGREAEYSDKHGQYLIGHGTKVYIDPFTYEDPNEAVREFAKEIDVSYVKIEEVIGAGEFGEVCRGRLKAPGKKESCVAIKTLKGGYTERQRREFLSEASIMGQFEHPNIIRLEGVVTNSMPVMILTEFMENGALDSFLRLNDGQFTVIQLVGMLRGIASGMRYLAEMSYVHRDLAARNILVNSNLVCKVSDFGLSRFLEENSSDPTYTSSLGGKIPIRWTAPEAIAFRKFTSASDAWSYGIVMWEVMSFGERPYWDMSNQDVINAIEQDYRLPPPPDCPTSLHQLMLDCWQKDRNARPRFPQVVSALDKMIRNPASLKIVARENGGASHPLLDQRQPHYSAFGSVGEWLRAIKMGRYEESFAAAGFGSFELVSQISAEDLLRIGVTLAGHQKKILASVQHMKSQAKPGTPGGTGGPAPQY
To be noted: at 1 µM.

Assay [8] addresses T3, Ephrin type-B receptor 4 (Homo sapiens). To be noted: at 10 µM.
For assay [9], the target named is Receptor tyrosine-protein kinase erbB-4 (Homo sapiens) (UniProt Q15303). To be noted: at 1 µM.
The target is the same in assay [10]. To be noted: at 10 µM.
The target of assay [11] is Focal adhesion kinase 1 (Homo sapiens) (UniProt Q05397). To be noted: at 1 µM.
Chain of Focal adhesion kinase 1 (Homo sapiens) (Q05397 2-1052 limits assumed): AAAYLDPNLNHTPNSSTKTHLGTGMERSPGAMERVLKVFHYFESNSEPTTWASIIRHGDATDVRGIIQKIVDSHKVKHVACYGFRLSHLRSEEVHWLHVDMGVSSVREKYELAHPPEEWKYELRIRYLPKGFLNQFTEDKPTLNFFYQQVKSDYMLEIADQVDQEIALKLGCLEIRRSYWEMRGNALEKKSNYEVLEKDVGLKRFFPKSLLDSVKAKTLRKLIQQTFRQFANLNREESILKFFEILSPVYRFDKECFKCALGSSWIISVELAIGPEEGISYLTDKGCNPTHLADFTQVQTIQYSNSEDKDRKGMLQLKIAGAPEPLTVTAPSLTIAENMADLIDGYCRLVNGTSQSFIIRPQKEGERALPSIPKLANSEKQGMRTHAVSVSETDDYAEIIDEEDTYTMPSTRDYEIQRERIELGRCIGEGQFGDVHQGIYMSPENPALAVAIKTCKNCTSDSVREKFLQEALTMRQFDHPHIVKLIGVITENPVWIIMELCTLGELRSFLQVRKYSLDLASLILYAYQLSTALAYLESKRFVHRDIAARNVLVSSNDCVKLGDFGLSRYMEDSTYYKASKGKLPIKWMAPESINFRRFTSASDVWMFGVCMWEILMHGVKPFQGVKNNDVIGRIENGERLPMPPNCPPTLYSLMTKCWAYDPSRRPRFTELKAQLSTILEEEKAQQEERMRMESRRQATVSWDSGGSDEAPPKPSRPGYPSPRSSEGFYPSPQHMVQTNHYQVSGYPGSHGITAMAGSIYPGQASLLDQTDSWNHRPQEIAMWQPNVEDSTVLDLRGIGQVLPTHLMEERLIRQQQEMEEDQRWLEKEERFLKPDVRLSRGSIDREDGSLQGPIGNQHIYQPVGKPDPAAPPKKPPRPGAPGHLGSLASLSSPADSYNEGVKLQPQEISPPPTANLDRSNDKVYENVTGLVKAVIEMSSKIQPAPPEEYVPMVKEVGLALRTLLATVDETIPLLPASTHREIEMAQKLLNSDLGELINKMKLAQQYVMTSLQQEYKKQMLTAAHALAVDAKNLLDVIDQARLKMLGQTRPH

Chain of Ephrin type-A receptor 5 (Homo sapiens) (P54756 whole entry): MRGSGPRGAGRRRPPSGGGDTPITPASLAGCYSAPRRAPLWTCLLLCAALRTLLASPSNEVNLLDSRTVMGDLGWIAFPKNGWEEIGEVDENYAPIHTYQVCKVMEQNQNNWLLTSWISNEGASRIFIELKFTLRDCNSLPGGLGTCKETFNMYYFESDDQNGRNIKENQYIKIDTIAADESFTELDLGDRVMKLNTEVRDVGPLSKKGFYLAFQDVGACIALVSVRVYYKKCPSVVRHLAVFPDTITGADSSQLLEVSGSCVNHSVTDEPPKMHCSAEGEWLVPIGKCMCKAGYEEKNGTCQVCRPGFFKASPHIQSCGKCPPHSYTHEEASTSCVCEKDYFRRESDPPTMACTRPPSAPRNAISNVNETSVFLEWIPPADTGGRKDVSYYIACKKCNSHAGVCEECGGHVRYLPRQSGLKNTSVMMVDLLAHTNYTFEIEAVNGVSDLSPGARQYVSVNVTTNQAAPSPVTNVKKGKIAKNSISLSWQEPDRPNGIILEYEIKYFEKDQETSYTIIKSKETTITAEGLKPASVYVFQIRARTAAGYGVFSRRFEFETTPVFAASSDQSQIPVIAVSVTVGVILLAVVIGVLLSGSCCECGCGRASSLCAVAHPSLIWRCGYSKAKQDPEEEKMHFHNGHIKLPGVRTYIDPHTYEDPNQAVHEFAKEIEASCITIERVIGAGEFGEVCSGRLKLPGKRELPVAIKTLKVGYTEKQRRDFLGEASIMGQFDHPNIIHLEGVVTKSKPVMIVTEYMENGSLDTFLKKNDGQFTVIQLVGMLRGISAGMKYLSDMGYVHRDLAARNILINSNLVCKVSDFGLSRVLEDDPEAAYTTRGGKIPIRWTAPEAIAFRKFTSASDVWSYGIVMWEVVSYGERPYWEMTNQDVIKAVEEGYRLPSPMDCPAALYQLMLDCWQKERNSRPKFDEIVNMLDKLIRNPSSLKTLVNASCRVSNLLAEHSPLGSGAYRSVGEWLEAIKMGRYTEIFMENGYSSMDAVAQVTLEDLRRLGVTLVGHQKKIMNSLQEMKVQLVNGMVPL
Chain of Receptor tyrosine-protein kinase erbB-4 (Homo sapiens) (Q15303 whole entry): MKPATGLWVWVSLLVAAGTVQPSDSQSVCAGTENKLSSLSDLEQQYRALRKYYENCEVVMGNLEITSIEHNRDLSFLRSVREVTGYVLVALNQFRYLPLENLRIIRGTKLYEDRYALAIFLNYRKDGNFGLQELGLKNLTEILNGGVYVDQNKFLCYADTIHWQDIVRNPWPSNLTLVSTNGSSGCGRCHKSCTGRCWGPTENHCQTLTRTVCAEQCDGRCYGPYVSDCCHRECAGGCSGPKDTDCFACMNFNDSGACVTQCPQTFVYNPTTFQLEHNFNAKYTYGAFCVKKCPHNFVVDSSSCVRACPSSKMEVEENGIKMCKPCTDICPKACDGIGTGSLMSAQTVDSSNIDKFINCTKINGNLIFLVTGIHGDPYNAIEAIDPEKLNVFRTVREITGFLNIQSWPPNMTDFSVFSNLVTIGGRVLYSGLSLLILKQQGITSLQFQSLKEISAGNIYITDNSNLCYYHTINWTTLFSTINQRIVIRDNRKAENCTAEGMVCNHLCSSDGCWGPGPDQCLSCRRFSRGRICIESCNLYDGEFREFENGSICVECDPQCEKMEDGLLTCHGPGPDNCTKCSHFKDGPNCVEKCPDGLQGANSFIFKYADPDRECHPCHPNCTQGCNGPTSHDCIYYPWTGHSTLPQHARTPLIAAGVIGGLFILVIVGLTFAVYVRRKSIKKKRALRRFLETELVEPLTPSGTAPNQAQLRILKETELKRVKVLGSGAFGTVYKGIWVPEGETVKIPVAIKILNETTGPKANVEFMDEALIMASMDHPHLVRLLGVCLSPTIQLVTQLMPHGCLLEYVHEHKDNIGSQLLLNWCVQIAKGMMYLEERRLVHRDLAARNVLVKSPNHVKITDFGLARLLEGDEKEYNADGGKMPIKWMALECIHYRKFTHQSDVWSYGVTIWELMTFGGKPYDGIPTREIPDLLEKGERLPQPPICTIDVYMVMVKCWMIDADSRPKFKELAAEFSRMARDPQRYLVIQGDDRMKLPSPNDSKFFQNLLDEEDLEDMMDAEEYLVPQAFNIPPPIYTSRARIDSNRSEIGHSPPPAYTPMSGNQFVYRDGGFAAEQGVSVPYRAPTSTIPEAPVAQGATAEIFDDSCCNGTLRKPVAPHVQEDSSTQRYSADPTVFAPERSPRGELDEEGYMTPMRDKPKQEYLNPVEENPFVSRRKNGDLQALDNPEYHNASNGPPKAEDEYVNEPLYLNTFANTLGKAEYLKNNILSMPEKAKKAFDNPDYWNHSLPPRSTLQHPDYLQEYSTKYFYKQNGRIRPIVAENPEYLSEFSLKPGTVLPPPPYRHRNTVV

For orientation: residual activity means the signal under treatment as a percentage of the control signal. Consider `CCOc1nc(NC(=O)Cc2cc(OC)ccc2OC)cc(N)c1C#N`, for which the residual activity in [1] was 74%.

For the compound `O=C1NC(=O)C(c2cn(CCCn3ccnc3)c3ccccc23)=C1Nc1ccccc1`, the residual activity was 125% in assay [2]; 109% in assay [1]; 115% in [3]; 122% in [4]; 114% (inactive) in [5]; 148% in assay [6]. Moreover, the residual activity came to 109% in assay [7]; 119% in [8]; 70% in [9]; 13% in [10]; 119% in [11].
